Source: PubChem BioAssay
Several values for one entry are separate records, joined by “and”; a condition that tells them apart may be missing. Equal values may be shown once. Activity calls are given as the source filed them.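 Rule for the calls, unless noted: active = at least 20% inhibition of 6-phosphogluconate dehydrogenase activity; inactive = the rest.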

Key:
[1] = stimulators of nuclear beta-catenin in C2C12, primary screen, imaging, WNT3A-conditioned medium, mouse C2C12, NPC library (AID 1117326; in the data active = nuclear beta-catenin stimulation mostly above about 4.2%, no sharp cut-off; inactive = mostly below about 10%); settings: stronger effect = higher value
[2] = growth inhibition of GSK3B-pretreated HCT116 cells – cell-based, CellTiter-Glo, 0.2 to 20 µM (AID 1117336;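 active = compounds lowering colon cancer cell viability after pretreatment blocking the GSK3B kinase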); settings: HCT116 viability after GSK3B inhibitor, at 20 µM, stronger effect = higher value
[3] = HCT116 colon cancer cell growth inhibition, primary screen, CellTiter-Glo luminescence, NPC library (AID 1117342;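 active = compounds that lower survival of HCT116 colon cancer cells in the luminescence readout, no numeric limit stated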); settings: at 20 µM (top of the series)
[4] = CellTiter-Glo luminescent readout of SW480 viability loss, NPC library primary (AID 1117343;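 active = compounds that lower viability of the colon cancer cells in the luminescence readout, with no numeric limit stated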); settings: CellTiter-Glo luminescence; at 20 µM (top of the series) unless noted
[5] = decreased DLD-1 cellular survival, CellTiter-Glo luminescent readout, NPC compound collection, primary HTS (AID 1117346;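 active = compounds that lower survival of DLD-1 colon cancer cells in the luminescence readout, no cutoff given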); settings: DLD-1 viability, CellTiter-Glo luminescence; at 20 µM (top of the series)
[6] = target: 6-phosphogluconate dehydrogenase, decarboxylating (Homo sapiens) (UniProt P52209); experiment: 6PGD enzyme inhibitors, primary screen, biochemical, human, recombinant enzyme, NADPH absorbance (AID 1159550); settings: recombinant 6PGD, NADPH absorbance 341 nm; at 10 µM; stronger effect = higher value
Sequence of 6-phosphogluconate dehydrogenase, decarboxylating (Homo sapiens) (P52209 whole entry, looked up): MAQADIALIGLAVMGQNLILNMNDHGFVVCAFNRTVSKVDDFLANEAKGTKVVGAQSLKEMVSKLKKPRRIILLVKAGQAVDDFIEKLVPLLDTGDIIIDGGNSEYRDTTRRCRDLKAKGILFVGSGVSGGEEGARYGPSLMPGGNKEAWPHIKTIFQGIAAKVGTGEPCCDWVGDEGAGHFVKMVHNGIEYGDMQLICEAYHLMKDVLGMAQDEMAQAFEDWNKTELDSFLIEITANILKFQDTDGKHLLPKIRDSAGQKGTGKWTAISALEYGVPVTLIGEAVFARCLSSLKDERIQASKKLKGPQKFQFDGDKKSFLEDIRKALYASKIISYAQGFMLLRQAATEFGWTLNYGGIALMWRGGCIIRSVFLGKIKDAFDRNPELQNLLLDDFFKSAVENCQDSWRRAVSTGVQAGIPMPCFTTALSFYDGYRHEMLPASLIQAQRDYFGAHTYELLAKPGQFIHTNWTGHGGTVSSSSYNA

[7] = differential killing of epithelial or mesenchymal cells, primary screen, imaging, PC-3E GFP, TEM4-18 mCherry, co-culture (AID 1345086;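 active = compounds killing one labelled cell type while sparing the other, by normalised counts and ratio limits, not self-fluorescent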;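 for all read-outs here: cells exposed to compound for 72 h before imaging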;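 for red/green cell ratio (normalised): normalised mesenchymal count divided by normalised epithelial count so high means epithelial killing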); settings: imaging cell counts, at 1 µM; for red/green cell ratio (normalised): actives lie on both sides, counts scaled to control wells, 1 = unselective
[8] = sensitizers of A549 cells to miR-34 induction, primary screen, imaging, A549 dox-inducible miR-34, nuclei and caspase counts (AID 1347080;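 active = compounds whose cell count with miR-34 switched on is under 0.7 times the count with it off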); settings: A549 miR-34 inducible, Hoechst nuclei count, 48 h
[9] = target: NAD(+) hydrolase SARM1 (Homo sapiens) (UniProt Q6SZW1); experiment: SARM1 TIR NADase inhibitors, cell lysate, NAD-Glo luminescence (AID 1508614;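 active = compound whose remaining NAD level is above about 45 nM, limit read from the data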;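 note: higher remaining NAD means stronger inhibition of SARM1 NADase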); settings: SAM-TIR HEK293T lysate NADase, at 1 µM, stronger effect = higher value
Sequence of NAD(+) hydrolase SARM1 (Homo sapiens) (Q6SZW1 whole entry, looked up, the tested form may be a part): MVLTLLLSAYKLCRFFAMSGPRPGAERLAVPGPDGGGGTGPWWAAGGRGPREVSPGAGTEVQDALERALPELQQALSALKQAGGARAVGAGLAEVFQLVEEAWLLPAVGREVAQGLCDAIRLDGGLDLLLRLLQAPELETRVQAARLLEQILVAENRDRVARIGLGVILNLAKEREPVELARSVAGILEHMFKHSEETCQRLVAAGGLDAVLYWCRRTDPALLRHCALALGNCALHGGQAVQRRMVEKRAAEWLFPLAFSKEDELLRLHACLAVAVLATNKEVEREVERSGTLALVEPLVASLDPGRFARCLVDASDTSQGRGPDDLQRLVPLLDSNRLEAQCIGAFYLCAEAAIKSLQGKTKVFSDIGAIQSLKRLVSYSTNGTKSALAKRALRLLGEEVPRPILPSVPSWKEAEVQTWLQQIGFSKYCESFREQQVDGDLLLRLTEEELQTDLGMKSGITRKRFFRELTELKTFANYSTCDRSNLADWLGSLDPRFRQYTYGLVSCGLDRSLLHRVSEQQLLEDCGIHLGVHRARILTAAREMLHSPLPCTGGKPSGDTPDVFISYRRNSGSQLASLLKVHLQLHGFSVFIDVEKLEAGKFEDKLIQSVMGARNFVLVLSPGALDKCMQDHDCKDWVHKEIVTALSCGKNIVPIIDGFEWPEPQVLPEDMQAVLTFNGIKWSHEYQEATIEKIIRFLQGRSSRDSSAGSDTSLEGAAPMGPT

[10] = target: Mitogen-activated protein kinase 7 (Homo sapiens) (UniProt Q13164); experiment: ERK5 transactivation activators in reporter cells, primary screen, cell-based, HTS (AID 1508626;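 active = luciferase signal above three times the same-plate solvent-only control wells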;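 note: luciferase driven by Gal4-ERK5 fusion binding five Gal4 sites before minimal TATA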); settings: HeLa Gal4-ERK5 transactivation, 18 h, at 5 µM, stronger effect = higher value
Sequence of Mitogen-activated protein kinase 7 (Homo sapiens) (Q13164 whole entry, looked up, the tested form may be a part): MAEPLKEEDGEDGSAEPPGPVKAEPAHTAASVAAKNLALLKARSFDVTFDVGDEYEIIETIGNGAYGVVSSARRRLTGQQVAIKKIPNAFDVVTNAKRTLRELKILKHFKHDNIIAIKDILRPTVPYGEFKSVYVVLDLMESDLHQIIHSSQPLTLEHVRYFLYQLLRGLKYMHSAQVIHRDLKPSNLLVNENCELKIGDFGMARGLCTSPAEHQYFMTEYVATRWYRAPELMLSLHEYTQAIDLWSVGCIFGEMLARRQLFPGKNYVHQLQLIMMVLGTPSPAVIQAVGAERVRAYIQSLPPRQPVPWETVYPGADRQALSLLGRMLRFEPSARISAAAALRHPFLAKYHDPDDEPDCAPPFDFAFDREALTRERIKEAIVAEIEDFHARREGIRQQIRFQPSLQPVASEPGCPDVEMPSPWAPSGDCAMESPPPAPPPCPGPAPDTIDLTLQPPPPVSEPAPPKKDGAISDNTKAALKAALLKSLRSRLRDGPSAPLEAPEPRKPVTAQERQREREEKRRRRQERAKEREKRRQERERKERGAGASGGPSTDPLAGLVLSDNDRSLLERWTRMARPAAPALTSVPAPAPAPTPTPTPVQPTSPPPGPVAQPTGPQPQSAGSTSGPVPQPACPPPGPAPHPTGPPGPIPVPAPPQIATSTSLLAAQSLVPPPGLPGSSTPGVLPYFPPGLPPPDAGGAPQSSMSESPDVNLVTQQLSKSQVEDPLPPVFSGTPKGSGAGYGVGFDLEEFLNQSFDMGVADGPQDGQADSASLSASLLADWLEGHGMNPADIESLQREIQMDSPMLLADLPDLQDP

[11] = viability rescue of complex I mutant cybrids, primary screen, cell-based, galactose medium, ATP luminescence (AID 1645843;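 active = z-score of at least 1.8 in each of two replicates, scored against plate mean and spread of sample wells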;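 note: positive z means more ATP and so rescue of galactose-driven cybrid death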); settings: complex I mutant cybrid cells, 72 h, stronger effect = higher value
[12] = hESC survival regulators, cell-based (AID 493140; call rule not given here;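 note: cells exposed to compounds for four days before counting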); settings: human embryonic stem cell survival screen; stronger effect = higher value
[13] = stimulators of insulin release from INS-1E, primary screen, cell-based, 5 mM glucose, NPC library (AID 1117329;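 active = compound raises insulin release from rat beta cells at 5 mM glucose, no numeric limit stated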); settings: rat INS-1E insulin secretion, at 10 µM, stronger effect = higher value
[14] = inhibition of endothelial tube formation, primary screen, imaging, VEGF stimulated, CD31 staining, tube area, NPC library (AID 1117340;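 active = compound that reduces growth-factor-driven endothelial tube area in a mixed cell culture, no cutoff stated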); settings: VEGF-stimulated ADSC/ECFC co-culture, at 10 µM, stronger effect = higher value
[15] = glucagon-like peptide 1 release enhancers, primary assay, NCI-H716 cell line, NPC library (AID 1117341;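 active = compound raises GLP1 secretion from the human gut endocrine cells, with no numeric limit stated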); settings: NCI-H716 cells, at 10 µM, stronger effect = higher value
[16] = modulation of C. elegans fzo-1 (AID 1259413; call rule not given here;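 note: fzo-1 mutant C. elegans worms in liquid wells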); settings: C. elegans fzo-1 modulator screen, mean read-out; stronger effect = higher value
[17] = survival rescue of mitochondrial mutant cells in low glucose, primary screen, MELAS cybrids, Rieske KO mouse fibroblasts, CellTiter-Glo (AID 1508586;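 active = mean z-score across replicates of 1.96 or higher in either the MELAS or the Rieske mutant cell line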;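 note: z relative to plate mean and SD of compound and empty wells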)
[18] = measured here: epithelial PC-3E GFP cell survival
[19] = measured here: mesenchymal TEM4-18 mCherry cell survival
[20] = stronger effect = lower value, cell number ratio, induced over uninduced
[21] = measured here: relative caspase fold change +Dox/-Dox
[22] = measured here: total cells with miR-34 induction, stronger effect = lower value
[23] = measured here: total cells without miR-34 induction
[24] = MELAS cybrid survival, CellTiter-Glo 48 h, stronger effect = higher value
[25] = Rieske KO mouse fibroblast survival, CellTiter-Glo 72 h

Compound: Oc1ccc(O)cc1
- nuclear beta-catenin stimulation ([1]; at 10 µM): 10.9% (inactive)
- nuclear beta-catenin stimulation ([1]; stimulation, at 2 µM): 14.4%
- viability decrease [2]: 45.2% (inactive)
- inhibition of viability [3]: -47.7% (inactive)
- viability decrease (inhibition) [4]: 20.4% (inactive)
- viability decrease (inhibition) [5]: -15% (inactive)
- inhibition [6]: 10.8% (inactive)
- red/green cell ratio (normalised) [7]: 1.14 (inactive)
- normalised cell number [7, 18]: 1.14
- normalised cell number [7, 19]: 1.29
- fold change [8, 20]: 0.97 (inactive) and 0.922 (inactive)
- fold change [8, 21]: 0.837 and 1.69
- cell count [8, 22]: 7800 and 7820
- cell count [8, 23]: 8040 and 8490
- remaining NAD [9]: 10 nM (inactive)
- luciferase signal [10]: 40 AU (inactive)
- z-score [11]: -1.04 (inactive)

Compound: COc1c2occc2cc2ccc(=O)oc12
- survival [12]: 5.42 (inactive)
- insulin secretion stimulation [13]: 1.9% (inactive)
- viability decrease [2]: -33.7% (inactive)
- tube area decrease [14]: 3.8% (inactive)
- GLP1 secretion stimulation [15]: 2% (inactive)
- inhibition of viability [3]: 8.3% (inactive)
- viability decrease (inhibition) [4]: 26.9% (inactive)
- viability decrease (inhibition) [5]: 8.4% (inactive)
- inhibition [6]: 3.81% (inactive)
- mean signal [16]: 248 (inactive)
- red/green cell ratio (normalised) [7]: 1.15 (inactive)
- normalised cell number [7, 18]: 0.84
- normalised cell number [7, 19]: 0.96
- z-score [17, 24]: -0.203 (inactive)
- z-score [17, 25]: -0.0388
- remaining NAD [9]: 10 nM (inactive)
- luciferase signal [10]: 24 AU (inactive)
- z-score [11]: 0.975 (inactive)

Compound: CCN(CC)CC(=O)Nc1c(C)cc(C)cc1C
- insulin secretion stimulation [13]: -0.3% (inactive)
- viability decrease [2]: -7.6% (inactive)
- tube area decrease [14]: 7.2% (inactive)
- GLP1 secretion stimulation [15]: -3.6% (inactive)
- inhibition of viability [3]: 4.6% (inactive)
- viability decrease (inhibition) [4]: 6% (inactive)
- viability decrease (inhibition) [5]: -2% (active)

Compound: CN(C)C(=O)C(CCN1CCC(O)(c2ccc(Cl)cc2)CC1)(c1ccccc1)c1ccccc1
- survival [12]: 9 (inactive)
- insulin secretion stimulation [13]: 1.9% (inactive)
- viability decrease [2]: 64.9% (active)
- tube area decrease [14]: 11.7% (inactive)
- GLP1 secretion stimulation [15]: 2.9% (inactive)
- inhibition of viability [3]: 90.6% (active)
- viability decrease (inhibition) [4]: 99.6% (active)
- viability decrease (inhibition) [5]: 88.2% (active)
- inhibition [6]: 1.17% (inactive)
- mean signal [16]: 201 (inactive)
- red/green cell ratio (normalised) [7]: 1.02 (inactive)
- normalised cell number [7, 18]: 1.3
- normalised cell number [7, 19]: 1.33
- z-score [17, 24]: -0.364 (inactive) and -0.238 (inactive) and 0.591 (inactive)
- z-score [17, 25]: -1.34 and 0.463 and -0.456
- remaining NAD [9]: 10 nM (inactive)
- luciferase signal [10]: 40 AU (inactive)

Compound: CNCCCN1c2ccccc2CCc2ccccc21
- survival [12]: 2.75 (inactive)
- insulin secretion stimulation [13]: 15.8% (inactive)
- viability decrease [2]: -17.7% (inactive)
- tube area decrease [14]: 12.6% (inactive)
- GLP1 secretion stimulation [15]: 5.9% (inactive)
- inhibition of viability [3]: 37.5% (inactive)
- viability decrease (inhibition) [4]: 104% (active)
- viability decrease (inhibition) [5]: 33.3% (inactive)
- inhibition [6]: 3.76% (inactive)
- mean signal [16]: 181 (inactive)
- red/green cell ratio (normalised) [7]: 1.1 (inactive)
- normalised cell number [7, 18]: 1.36
- normalised cell number [7, 19]: 1.5
- z-score [17, 24]: 0.0784 (inactive)
- z-score [17, 25]: 0.183
- remaining NAD [9]: 10 nM (inactive)
- luciferase signal [10]: 80 AU (inactive)
- z-score [11]: -0.895 (inactive) and -0.71 (inactive)

Compound: COc1cc2c(cc1-c1coc3c4c(c(OC)cc3c1=O)OC(C)(C)C=C4)OCO2
- inhibition [6]: 8.44% (inactive)

Compound: COc1cc(O)c2c(=O)cc(-c3ccc(O)cc3)oc2c1
- inhibition [6]: 6.18% (inactive)

Compound: Cc1cc(=O)c2c(O)c3c(cc2o1)OCC(C)CC3 (stereo not given)
- inhibition [6]: 4.57% (inactive)

Compound: CC(C)/C(O)=C1/C(=O)O[C@@H](c2ccoc2)[C@]2(C)C(O)[C@@H](O)[C@@]34OC5(C)OC67CC(C)(C(O)[C@]6(O)[C@@H](O)[C@]3(O5)C12)[C@H](CC(=O)O)[C@]74C (stereo not given in full)
- inhibition [6]: 16.8% (inactive)

Compound: CN[C@H]1[C@@H](O[C@@H]2[C@@H](O[C@H]3[C@H](O)[C@@H](O)[C@H](N=C(N)N)[C@@H](O)[C@@H]3N=C(N)N)O[C@H](C)[C@@]2(O)C=O)O[C@H](CO)[C@@H](O)[C@@H]1O
- inhibition [6]: 6.7% (inactive)

Compound: CN1[C@@H]2CC(OC(=O)[C@H](CO)c3ccccc3)C[C@H]1[C@@H]1O[C@@H]12 (stereo not given in full)
- insulin secretion stimulation [13]: 0.9% (inactive)
- viability decrease [2]: 1% (inactive)
- tube area decrease [14]: -4.7% (inactive)
- GLP1 secretion stimulation [15]: 2.4% (inactive)
- inhibition of viability [3]: -0.5% (inactive)
- viability decrease (inhibition) [4]: -5.7% (inactive)
- viability decrease (inhibition) [5]: -0.6% (inactive)
- inhibition [6]: 6.42% (inactive)
- mean signal [16]: 252 (inactive)
- fold change [8, 20]: 0.844 (inactive) and 0.894 (inactive) and 0.852 (inactive)
- fold change [8, 21]: 1.08 and 0.602 and 0.997
- cell count [8, 22]: 8470 and 8340 and 9610
- cell count [8, 23]: 10000 and 9330 and 11300
- z-score [17, 24]: -0.375 (inactive) and 0.309 (inactive)
- z-score [17, 25]: -0.839 and -0.133
- remaining NAD [9]: 10 nM (inactive)
- luciferase signal [10]: 88 AU (inactive)
- z-score [11]: -0.01 (inactive) and 0.315 (inactive)
